Measurements as given in PubChem BioAssay AID598 (SRMLSC, 2007).
Hit rate of the full screen: of about 85,000 compounds, about 5,100 (6%) were called active. This excerpt belongs to a sample that is enriched for actives. Unmarked numbers belong to inactive results.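 How the source made its calls: active means viability at or below 40%; inactive means viability above 40%.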

Assay: proliferation blockers of H69AR lung cancer cells, primary screen, cell-based, human, 86K library (AID 598);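 further: multidrug resistant small cell line overexpressing MRP-1 efflux transporter; 100% = mean luminescence of untreated control wells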
Conditions: H69AR lung tumor viability, ATP luminescence, 72 h; at 10 µM; active compounds read low
For `Cc1cccc(C2c3c(n(C)c(=O)n(C)c3=O)N=C3c4ccccc4C(=O)C32)c1` (configuration not stated), the viability was 4.39% (active).
`O=S(=O)(N1CCCCC1)N1CCNCC1` showed a viability of 100%.
`COC(=O)c1[nH]c2ccc(Br)cc2c1NC(=O)Oc1ccccc1` showed a viability of 80.6%.
`CCC(C(=O)NCc1ccc(OC)cc1)n1nc(C)n2c(cc3occc32)c1=O` (configuration not stated) gave a viability of 80.3%.
Work on `Cc1cccc(S(=O)(=O)CC(=O)Nc2nc(-c3ccccc3)cs2)c1` yielded a viability of 99.7%.
Work on `CCc1c(C)sc(NC(=O)c2cccs2)c1C(N)=O` yielded a viability of 99.7%.
With `CCn1cc(C(=O)NC2CCCCCC2)c(=O)c2cc(S(=O)(=O)N3CCCCC3)ccc21` the viability was 30.1% (active).
For `CCC(C)Sc1nc2c(c(=O)[nH]c(=O)n2C)n1CC(O)COc1cccc2ccccc12` (configuration not stated), the viability was 30.7% (active).
Compound `Cc1cc2nnc(SCC(=O)N3CCN(c4ccccc4)CC3)n2c(N)n1` has a viability of 64.4%.
`COc1ccccc1NC(=O)C1CCCN(c2cc(C)nc3ncnn23)C1` (configuration not stated) showed a viability of 85.4%.
Compound `CN(C)CCSc1nc(N)c2c3c(sc2n1)COC(C)(C)C3` has a viability of 91.2%.
For `Cc1ccc(NC(=S)NC(NC(=O)Cc2cccc3ccccc23)C(Cl)(Cl)Cl)cc1` (configuration not stated), the viability was 0.99% (active).
For `CCOc1ccc(Nc2oc(Cc3ccccc3)nc2C#N)cc1`, the viability was 78%.
With `CCCc1nc2ccccc2c(=O)n1/N=C/c1ccc(O)c(O)c1` the viability was 15.8% (active).
In the case of `Cn1c(=O)c(=O)n(C)c2cc(S(=O)(=O)NCCc3ccccc3)ccc21`, the viability is reported as 94.1%.
`CSc1nc(-c2ccco2)nn1C(=O)CCc1ccccc1` showed a viability of 94.3%.
For `COc1ccccc1-c1nc(C#N)c(N2CCC(C(N)=O)CC2)o1`, the viability was 95.8%.
In the case of `O=C(Nc1ccc(-c2nnc(-c3ccccc3)o2)cc1)c1ccc(Br)o1`, the viability is reported as 39.8% (active).
For `Cc1cc(=O)oc2cc(OCC3CC(c4ccccc4Cl)=NO3)ccc12` (configuration not stated), the viability was 27.1% (active).
`CCOC(=O)c1c(NC(C)=O)sc2c(O)c(Br)ccc12` showed a viability of 94.9%.
In the case of `Cc1ccc(-c2noc(CC(c3ccccc3)c3ccccc3)n2)cc1`, the viability is reported as 97.1%.
In the case of `COc1ccccc1N1CCN(Cc2nnnn2CCc2ccccc2)CC1`, the viability is reported as 102%.
With `CC(=O)Nc1ccc(S(=O)(=O)N2CCN(C(=O)c3ccccc3F)CC2)cc1` the viability was 85.2%.
`N#CC1=C(N)N(c2ccccc2)C2=C(C(=O)CCC2)C1c1ccccc1` (configuration not stated) showed a viability of 40.4%.
For `CCC1(CC)Cc2ccccc2-c2nc3ccccc3c(=O)n21`, the viability was 88.7%.
For `CC(C)Oc1ccc(Oc2ccc(C(F)(F)F)cn2)cc1`, the viability was 98.7%.
Compound `Cc1onc(-c2ccccc2Cl)c1C(=O)OCC(=O)c1ccccc1` has a viability of 97%.
In the case of `COc1cccc2cc(C(C)N(CCCN3CCOCC3)C(=O)Nc3ccc(Cl)cc3)oc12` (configuration not stated), the viability is reported as 31.7% (active).
With `CCOC(=O)c1cc2ccccc2nc1C` the viability was 101%.
In the case of `COC(=O)C1=C(Nc2ccc(C)cc2)C=C(C)C(C(=O)OC)C1c1ccc(F)cc1` (configuration not stated), the viability is reported as 12.1% (active).
For `CCn1c(SCC(=O)Nc2ccc(S(=O)(=O)Nc3onc(C)c3C)cc2)nnc1-c1ccccc1`, the viability was 98.3%.
Work on `Cc1cc2nc(C)n(CCCNC(=O)Nc3ccccc3)c2cc1C` yielded a viability of 91.7%.
With `CC(C)Oc1ccc(C(=O)NC(C)(C)CO)cc1` the viability was 106%.
`O=C(CCS(=O)(=O)c1cccc2nsnc12)N1CCN(c2ccccc2F)CC1` showed a viability of 91%.
Compound `Cc1ccccc1NC(=O)NCc1ccco1` has a viability of 99.6%.
With `Cc1cccc(NC(=O)CN2CCCN(S(=O)(=O)c3ccc(Br)s3)CC2)c1` the viability was 35.9% (active).
With `Cc1cccc2nc(CSc3nc4[nH]ncc4c(=O)n3-c3cccc(Cl)c3)cc(=O)n12` the viability was 41.8%.
For `O=C(c1cc2c(s1)CCC2)N1CCN(c2ccccc2)CC1`, the viability was 39.4% (active).
With `COC(=O)c1cn(-c2ccccc2)nc1-c1cccnc1` the viability was 108%.
Compound `CSc1ccc(-c2c(C#N)c(N)nc3c2c(C)nn3-c2ccccc2)cc1` has a viability of 57.5%.
With `COc1ccc(C2CC(c3cccs3)=Nc3ccccc3S2)cc1OC` (configuration not stated) the viability was 20.8% (active).
With `CC(C)c1nc2oc3c(N4CCN(C)CC4)ncnc3c2c2c1CCC2` the viability was 33.7% (active).
For `CCOC(=O)N1CCN(CC(=O)Nc2cc(C)nn2-c2nc3ccccc3s2)CC1`, the viability was 4.45% (active).
With `CCOC(=O)N1CCN(S(=O)(=O)c2ccc(C(=O)Nc3ccc(F)cc3F)cc2)CC1` the viability was 20.4% (active).
Work on `Cc1cc(C(=O)Nc2ccccc2N2CCOCC2)c2ccccc2n1` yielded a viability of 67.9%.
Compound `Cc1ccc(S(=O)(=O)NCCSC(C)(C)C)cc1` has a viability of 106%.
Work on `COc1ccc(C2CC(c3ccccc3)Nc3ncnn32)cc1` (configuration not stated) yielded a viability of 90.5%.
`CC(=O)c1cc2c(cc1NC(=O)CN1CCCCCC1)OCO2` showed a viability of 79.5%.
Compound `Cc1nnc(SCC(=O)NCc2cccs2)[nH]c1=O` has a viability of 91.8%.
With `CS(=O)(=O)N(CC(=O)Nc1ccc(Cl)c(Cl)c1)C1CCCCC1` the viability was 16.6% (active).
`CC(C)(C)C(=O)Cn1c(NCCO)nc2ccccc21` showed a viability of 98%.
With `OC(COc1ccc2c(c1)CCC2)CN1CCN(c2cccc(Cl)c2)CC1` (configuration not stated) the viability was 75%.
With `Cc1nc2ccccc2n1C(=O)N1CCOCC1` the viability was 82.5%.
In the case of `C=C(C)COc1ccc(-c2n[nH]c(C)c2-c2ccccc2OC)c(O)c1`, the viability is reported as 39.9% (active).
In the case of `CC1CCCN(C(C(=O)Nc2ccc(C(C)C)cc2)c2ccc3c(c2)OCO3)C1` (configuration not stated), the viability is reported as 59.6%.
With `Cc1noc(COc2ccccc2OCc2onc(C)c2Cl)c1Cl` the viability was 93.3%.
In the case of `COc1ccc(C(=O)N2CC3(C)CC2CC(C)(C)C3)cc1OC` (configuration not stated), the viability is reported as 88.7%.
Compound `CC(C)=C1SC(N2CCN(c3cccc(C)c3)CC2)=NC1=O` has a viability of 96.9%.
For `COCCNC(=O)Cn1cc(C(=O)c2cccs2)c2ccccc21`, the viability was 88.3%.
Work on `C=CCN(C(=O)Cn1ncc2c1-c1cc(C)ccc1OC2)c1ccccc1` yielded a viability of 84.9%.
Compound `c1coc(-c2nc3nc4ccccc4n3nc2-c2ccco2)c1` has a viability of 82.6%.
Compound `CCCCNS(=O)(=O)c1ccc(S(=O)(=O)n2cnc3ccccc32)cc1` has a viability of 88.8%.
In the case of `N#C/C(=C\c1ccccc1)c1n[nH]c(Cn2cncn2)n1`, the viability is reported as 96.8%.
In the case of `CC1=CC(C)(C)Nc2ccc(OC(=O)C(Cc3ccccc3)N3C(=O)C4CCCCC4C3=O)cc21` (configuration not stated), the viability is reported as 80.3%.
`CCOC(=O)c1[nH]c(C)c(C(=O)OCC(=O)N2c3ccccc3CC2C)c1C` (configuration not stated) showed a viability of 87%.
For `CCc1ccccc1NC(=O)CN(C)S(=O)(=O)c1ccc2c(c1)c(=O)n(C)c(=O)n2C`, the viability was 88.5%.
For `O=C(NCc1ccccc1)[C@@H]1CSC2c3ccccc3C(=O)N21` (some centres not stated), the viability was 78.5%.
For `O=C1CSC(c2cccc(F)c2)N1c1ccc(O)cc1` (configuration not stated), the viability was 101%.
`CCn1c(SCC(=O)NCC2CCCO2)nc2cc(S(=O)(=O)N3CCCCC3)ccc21` (configuration not stated) gave a viability of 96.9%.
In the case of `C=CCn1c(SCC(=O)Nc2nc3ccccc3s2)nnc1-c1ccccc1O`, the viability is reported as 27.4% (active).
`CCN(CC)C(=O)CC1(c2ccccc2OC)CCOC(C(C)C)C1` (configuration not stated) showed a viability of 86.8%.
Compound `COc1ccc(CSc2nc(N3CCOCC3)c3c(c2C#N)CC(C)(C)OC3)cc1` has a viability of 92.7%.
Compound `Cc1cc(N2CCN(S(=O)(=O)c3ccc(C)c(C)c3)CC2)c2ccccc2n1` has a viability of 66.8%.
For `COc1ccc(Cl)cc1C(=O)NCc1cn(C)nc1C`, the viability was 86.1%.
Compound `Cc1cc(C(F)F)n2nc(C(=O)Nc3ccc(S(=O)(=O)NC45CC6CC(CC(C6)C4)C5)cc3)nc2n1` has a viability of 115%.
Work on `O=C(Cn1cnc2c(cnn2-c2ccc(F)cc2)c1=O)NCCc1ccccc1` yielded a viability of 99.4%.
In the case of `Cc1cc(C)c2cc(CN(Cc3nnnn3Cc3ccc(F)cc3)C3CCCC3)c(=O)[nH]c2c1`, the viability is reported as 64.6%.
In the case of `Cc1ccc(-c2noc(CSc3nnnn3-c3ccccc3)n2)cc1`, the viability is reported as 86.2%.
For `Cc1cccc(NC(=O)c2sc3nc4c(c(-c5ccco5)c3c2N)CCC4)c1`, the viability was 78.6%.
In the case of `COc1ccccc1-n1nnnc1S(=O)(=O)Cc1ccc(Cl)cc1`, the viability is reported as 1.36% (active).
Compound `COCCn1c(=S)[nH]c2cc(C(=O)NCCc3ccc(OC)c(OC)c3)ccc2c1=O` has a viability of 78.1%.
For `COC(=O)Cn1nc(-c2ccccc2)c2cc(Cl)ccc21`, the viability was 98.3%.
In the case of `CCOC(=O)C1=C(CSc2nnnn2C)N(C)C(=O)NC1c1ccccc1` (configuration not stated), the viability is reported as 93.1%.
Work on `FC(F)(F)c1cc(-c2ccco2)nc(NCc2ccc(Cl)cc2)n1` yielded a viability of 101%.
In the case of `COc1ccc(NC(=O)/C(Cl)=C(/Cl)S(=O)Cc2ccc(C)cc2)cn1` (configuration not stated), the viability is reported as 0.7% (active).
Compound `COC(=O)NC1(C(F)(F)F)NC(=O)N(C2CCCCC2)C1=O` (configuration not stated) has a viability of 103%.
Compound `CC(C)OC(=O)CN1C(=O)c2ccccc2C1=O` has a viability of 98%.
`O=C(CCCn1c(SCC(=O)c2ccc(F)cc2)nc2ccccc2c1=O)NCc1ccco1` showed a viability of 58.2%.
In the case of `COc1ccc(C2=NOC3(CC(=O)N(c4ccc(C)cc4)C3=O)C2)cc1` (configuration not stated), the viability is reported as 98.4%.
Work on `O=C(CSc1nc2cccnc2n1Cc1ccccc1)N1CCc2ccccc21` yielded a viability of 70.1%.
For `Cn1c(Cc2cccc3ccccc23)nnc1SCC(=O)N1CCN(c2cccc(Cl)c2)CC1`, the viability was 38.5% (active).
`Cn1c(=O)c2cn(-c3cccc4ccccc34)cc2n(C)c1=O` showed a viability of 47.3%.
`Cc1ccc(-c2noc(CSc3nnc(-c4ccccc4)n3C)n2)cc1` showed a viability of 85.9%.
`COCCNC(=O)COc1ccc(C)c(C)c1` gave a viability of 86%.
With `Cn1c(NN)nc2sc3c(c2c1=O)CCC3` the viability was 96.5%.
`C=C(C)CSc1nnc(-c2ccc(C)cc2)n1N` showed a viability of 99.4%.
In the case of `c1ccc(-n2ncc3c2ncn2c(CSc4nc5ccccc5s4)nnc32)cc1`, the viability is reported as 5.83% (active).
